High-throughput results deposited in PubChem BioAssay by several laboratories.
Mcl1-Noxa inh: Mcl-1/Noxa interaction inhibition | Q07820 | TR-FRET Mcl-1/Noxa peptide binding, 2 h | inhibition, % at 21.7 µM | hit rate 1.5% among 220,000 | AID 1022;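 active = compounds that cut the protein-peptide binding signal by more than 50% relative to plate controls in a single-dose test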;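 note: His-tagged Mcl-1 with rhodamine Noxa BH3 peptide and terbium anti-His antibody; 0% = Mcl-1 plus Noxa peptide wells and 100% = peptide-only wells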
Target sequence (Q07820 whole entry, looked up): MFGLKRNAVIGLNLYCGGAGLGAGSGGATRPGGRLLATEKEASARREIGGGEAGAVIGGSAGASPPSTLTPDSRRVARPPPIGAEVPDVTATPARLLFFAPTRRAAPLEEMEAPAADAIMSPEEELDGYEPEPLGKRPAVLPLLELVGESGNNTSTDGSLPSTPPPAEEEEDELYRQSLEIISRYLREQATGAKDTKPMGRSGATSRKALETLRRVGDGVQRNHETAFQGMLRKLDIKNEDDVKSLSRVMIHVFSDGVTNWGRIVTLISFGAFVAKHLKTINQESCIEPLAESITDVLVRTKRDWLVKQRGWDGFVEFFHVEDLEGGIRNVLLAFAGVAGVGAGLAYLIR
Mcl1-Bid inh: Mcl-1/Bid interaction inhibition. Q07820. TR-FRET Mcl-1/Bid-Dy647 peptide binding, 1536-well. inhibition, % at 21.7 µM. hit rate 0.97% among 220,000;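 active = compounds that cut the binding signal by more than half at the single screening dose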;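 note: His-tagged Mcl-1 with europium anti-His antibody binding Bid BH3 peptide; 0% = Mcl-1 plus peptide wells and 100% = peptide-only wells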
MCL1 BIM primary: MCL1-BIM-BH3 interaction inhibition (human) | inhibition, % at 10.9 µM | Q07820 | GST-MCL1 / FITC-Bim-BH3 fluorescence polarization | AID 2057 | hit rate 0.68% among 320,000;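 active = inhibition above the mean inhibition of all tested compounds plus 3 SD, set per campaign, cut at about 40% in these data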;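 note: 0% = DMSO wells and 100% = unlabeled Bim-BH3 peptide control; higher means more loss of mP so more displacement of Bim peptide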
Bim-Mcl-1: human Bim-Mcl-1 interaction inhibition | hit rate 0.1% among 190,000 | inhibition, % at 10 µM | Q07820 | Bead-based flow cytometry, Bim peptide-Mcl-1 binding | AID 1009; in the data active = inhibition above about 40%;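 note: 0% = no compound tracer wells and 100% = peptide blocker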
GLD-1 TGE inh: GLD-1-TGE RNA interaction inhibition (C. elegans) | Q17339 | purified GLD-1 + fluorescein TGE RNA, fluorescence polarization | inhibition, % at 5.96 µM | hit rate 0.44% among 320,000 | AID 2280;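 active = percent inhibition above a per-plate cutoff, the plate mean of test compounds plus 3 SD, cut at about 30% in these data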;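 note: 0% = DMSO wells with GLD-1 and probe and 100% = wells lacking GLD-1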
BCLXL inh: blocks human Bcl-xL binding to Bim BH3 peptide; GST-Bcl-xL / FITC-Bim BH3 peptide fluorescence polarization; inhibition, % at 10.9 µM; hit rate 0.7% among 320,000; AID 2129;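 active = inhibition above the mean of all tested compounds plus 3 SD, cutoff set per campaign, cut at about 30% in these data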;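 note: 0% = DMSO wells and 100% = unlabeled Bim-BH3 peptide competitor; inhibitors lower millipolarization by displacing the labeled peptide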
Target sequence (Q07817 whole entry, looked up): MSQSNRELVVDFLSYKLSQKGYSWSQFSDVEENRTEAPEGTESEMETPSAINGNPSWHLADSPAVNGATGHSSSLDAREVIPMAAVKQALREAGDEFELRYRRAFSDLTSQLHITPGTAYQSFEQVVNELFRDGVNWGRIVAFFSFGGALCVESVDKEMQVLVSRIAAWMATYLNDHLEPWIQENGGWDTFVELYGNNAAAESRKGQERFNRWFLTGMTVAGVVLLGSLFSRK
* hit, by the source's call; . = no result shown. Hits are enriched below; roughly 2.3% of the tested compounds scored in any of these assays.

SMILES	Mcl1-Noxa inh	Mcl1-Bid inh	MCL1 BIM primary	Bim-Mcl-1	GLD-1 TGE inh	BCLXL inh
Nc1cccc2c1C(=O)N(C(=O)c1ccc(Cl)c(S(=O)(=O)N3CCCCCC3)c1)C2=O	-17	-12	33	-1	26	37*
Cc1cc(C(=O)Nc2cccc(S(=O)(=O)N3CCCC3)c2)c2ccccc2n1	.	.	-3	.	-8	6
O=c1c(O)c(-c2cccs2)oc2ccc(Cl)cc12	-31	-31	42*	6	57*	46*
Cc1nc2ccccc2n1CSc1ccccc1	8	-6	4	42*	4	2
Cc1cnn(C(=O)c2cc(-c3ccccn3)nc3ccc(Cl)cc23)c1	33	-12	27	0	1	31*
CCOC(=O)c1c(C)oc2c1c1c(c3ccccc32)OCN(CCCC(=O)O)C1	53*	-21	3	.	13	4
O=C(Cn1cnc2cc([N+](=O)[O-])ccc2c1=O)Nc1cccc(S(=O)(=O)N2CCOCC2)c1	53*	-6	9	-2	7	-1
CCOC(=O)c1c(NC(=O)N/N=C/c2ccc(O)c(OC)c2)sc(C(C)=O)c1C	84*	71*	0	.	2	4
O=c1c(-c2ccco2)[n+]([O-])c2ccccc2n1OCc1ccccc1	26	-12	16	2	38*	30*
O=C(OCCN1C(=O)c2ccccc2C1=O)c1cc(S(=O)(=O)N2CCOCC2)ccc1Cl	-3	-6	3	-5	6	2
CC(C)OC(=O)c1c2nc3ccccc3nc2n2c1[nH]c(=O)c1ccccc12	-26	4	14	2	48*	11
CC(C)(C)OC(=O)NC(Cc1ccccc1)C(=O)O (stereo unspecified)	36	60*	4	.	6	12
c1ccc2oc(-c3csc(N4CCOCC4)n3)cc2c1	10	-23	1	-1	-3	1
O=C(C[n+]1cc(Br)cc(Br)c1)c1ccc(Cl)cc1	.	.	-5	.	-5	2
CCOC(=O)C1CCN(CC(=O)N2CCc3ccccc32)CC1	.	.	5	.	-2	2
COc1cc(OC)c([N+](=O)[O-])cc1/C=N/NC(=O)c1ccncc1	71*	-5	14	7	0	5
O=C(CSC(=S)N1CCCC1)Nc1ncc(Cl)cc1Cl	.	.	-1	.	7	3
COC(=O)c1sc(N2C(=O)c3oc4ccccc4c(=O)c3C2c2cccc(O)c2)nc1C (stereo unspecified)	18	58*	5	.	-4	5
COc1ccc(CCN(C)C(=O)Cn2c(=O)oc3ccccc32)cc1OC	.	.	-4	.	8	-4
COc1ccc(C(=O)c2ccc(OC)c(Br)c2)cc1Br	-17	-16	-1	-2	3	3
Cc1onc(-c2ccccc2)c1C(=O)Nc1nnc(CC(C)(C)C)s1	.	.	4	.	-4	3
COc1cc(O)oc1C=Nc1ccc(C(F)(F)F)cc1	64*	-46	-5	-2	0	1
Cc1cc(-c2nn(C)c(=O)c3ccccc23)ccc1CNC(=O)NC1CCCCC1	7	19	3	0	1	4
CC(O)CNc1nc2ccccc2n1CC(=O)NC12CC3CC(CC(C3)C1)C2 (stereo unspecified)	20	-8	-6	-1	4	-5
COc1cc(-c2nc(-c3ccc4c(c3)-c3ccccc3S4(=O)=O)c(-c3ccccc3)[nH]2)cc(OC)c1O	58*	10	8	2	2	5
SMILES	Mcl1-Noxa inh	Mcl1-Bid inh	MCL1 BIM primary	Bim-Mcl-1	GLD-1 TGE inh	BCLXL inh
CN(C)c1ccc(C(CC(=O)O)NC(=O)c2ccc(Cl)cc2)cc1 (stereo unspecified)	52*	-91	2	2	8	2
O=[N+]([O-])c1ccc(Cl)c2c1C1C=CCC1C(c1ccccn1)N2 (stereo unspecified)	-3	-49	36	2	14	17
COc1ccc(NC(=O)C2CCCN2S(=O)(=O)c2ccc3c(c2)CC(C)N3C(C)=O)cc1OC (stereo unspecified)	.	.	6	.	8	0
Cc1cccn2c(=O)c3cc(C#N)c(=NC(=O)c4ccccc4)n(Cc4ccco4)c3nc12	.	.	31	.	20	35*
CCCCn1c(=O)cc(C)n(-c2ccccc2)c1=O	.	.	10	.	10	7
Cc1cc(NC(=O)/C(C#N)=C/c2ccco2)n(-c2ccccc2)n1	8	-23	-2	-2	7	1
CC/C(=N/Nc1cccc(C)c1)c1cnnc(SC)n1	19	-5	31	-9	7	46*
CN(C(=O)c1coc(=O)c2ccccc12)c1ccc(Br)cc1	-5	-29	0	-1	0	0
Cc1ccc(NC(=S)N2CCn3cccc3C2c2cccnc2)cc1 (stereo unspecified)	3	-39	13	-4	5	5
COc1c(N2CCNC(C)C2)c(F)cc2c(=O)c(C(=O)O)cn(C3CC3)c12 (stereo unspecified)	.	.	5	.	4	3
CN1CCN(c2ccc(C(F)(F)F)cc2NC(=O)Nc2ccccc2)CC1	.	.	-1	.	4	-1
CCOCCCNC(=O)c1c[nH]c2ccc(S(=O)(=O)Nc3cccc(OC)c3)cc2c1=O	39	56*	-12	0	-6	-5
CCC1=[N+](C)CCn2c(C)ccc21	12	-18	-18	-3	-10	-11
O=C(O)COc1ccccc1O	52*	-19	7	-2	-4	6
COc1ccc(C(C)=O)cc1COC(=O)c1ccc(OCc2c(C)noc2C)cc1	-80	52*	-2	7	2	3
COc1ccc(CN2C(=O)C(C)=C(C)C2OC)cc1 (stereo unspecified)	.	.	2	.	9	3
COc1ccc(-c2nc3oc4cc(OC)ccc4c(=O)c3c(=O)n2Cc2ccco2)cc1	52*	28	6	-5	10	10
CS(=O)(=O)Nc1ccc(-c2cn3c(n2)SCC3)cc1	.	.	-6	.	-4	-2
O=C(c1cc(-c2ccccn2)nc2ccc(Cl)cc12)N1CCN(CCc2ccccc2)CC1	10	-12	13	-1	4	11
COCCN1C(=O)/C(=C/c2ccc(Oc3ccc([N+](=O)[O-])cn3)c(OC)c2)SC1=Nc1ccccc1	-17	-15	6	18	-1	5
COc1cc(/C=N/Nc2nc3ccccc3[nH]2)ccc1O	34	-15	2	1	2	5
CCN(CC)CCCOc1ccc(Cl)c(Cl)c1	37	16	32	-5	-1	36*
CC(=O)Nc1cccc(NC(=O)c2c(-c3c(Cl)cccc3Cl)noc2C)c1	67*	-2	4	-3	5	6
